12-LOX inh: blocks human arachidonate 12S-lipoxygenase. Potency, µM (top dose mostly 108 µM), for inactives: top-dose activity change, negative = inhibition, most hits filed as inhibitors. AID 1671190. purified 12hLO, xylenol orange hydroperoxide absorbance. P18054. actives 1.1% (n = 580,000); further: potency means the concentration at half of the fitted maximal effect; on the % scale 0 is the no-effect control and ±100 the full control effect
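Hydroperoxide product was detected by ferrous iron/xylenol orange as the 573 to 405 nm absorbance ratio. Arachidonic acid at 40 uM (final) was turned over for 30 min at room temperature by 150 nM human 12hLO, pH 7.0 Hepes buffer, after 15 min compound preincubation.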
Pol eta inh-1: DNA polymerase eta (human) inhibition; actives 1.2% (n = 390,000); Q9Y253; AID 588591; Potency, µM (highest dose often 114 µM), without a hit: at the highest dose activity change, negative = inhibition, most hits filed as inhibitors; recombinant Pol eta, fluorescent DNA replication assay; further: potency means the concentration at half of the fitted maximal effect; on the % scale 0 is the no-effect control and ±100 the full control effect
Target sequence (Q9Y253 whole entry, looked up): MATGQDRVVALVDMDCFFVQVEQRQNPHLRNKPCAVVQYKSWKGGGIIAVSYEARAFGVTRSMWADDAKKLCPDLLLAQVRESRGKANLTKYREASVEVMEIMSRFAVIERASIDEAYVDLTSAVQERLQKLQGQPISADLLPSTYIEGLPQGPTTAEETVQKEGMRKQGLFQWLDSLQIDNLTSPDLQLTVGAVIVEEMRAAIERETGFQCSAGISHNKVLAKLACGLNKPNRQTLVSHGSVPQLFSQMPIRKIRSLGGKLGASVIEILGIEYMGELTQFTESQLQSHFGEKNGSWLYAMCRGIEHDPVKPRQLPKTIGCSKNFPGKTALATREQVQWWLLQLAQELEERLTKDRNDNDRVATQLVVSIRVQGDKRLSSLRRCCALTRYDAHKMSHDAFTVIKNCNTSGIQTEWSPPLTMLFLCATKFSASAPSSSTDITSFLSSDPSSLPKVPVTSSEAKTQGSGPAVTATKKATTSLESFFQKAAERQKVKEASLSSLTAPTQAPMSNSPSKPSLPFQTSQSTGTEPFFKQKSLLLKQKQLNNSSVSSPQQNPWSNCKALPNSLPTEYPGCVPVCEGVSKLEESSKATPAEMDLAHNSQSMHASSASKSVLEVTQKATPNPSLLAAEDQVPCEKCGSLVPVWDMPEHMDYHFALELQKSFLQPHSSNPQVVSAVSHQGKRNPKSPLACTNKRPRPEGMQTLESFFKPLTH
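Fluorescent replication assay: 50 nM final substrate added after a 15 min room-temperature compound preincubation with 10 nM enzyme. Signal taken at 0 min and again at 10 min.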
Pol iota inh: DNA polymerase iota (human) inhibition; Q9UNA4; Pol iota fluorescent replication assay, 10 min; Potency, µM (series often up to 115 µM), for the others: top-dose activity, negative = inhibition, usual class: inhibitors; actives 1% (n = 390,000); AID 588590; further: potency means the concentration at half of the fitted maximal effect
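Fluorescent replication assay read twice, at 0 min and 10 min after adding 50 nM (final) substrate. Enzyme (10 nM) and compounds were first incubated 15 min at room temperature; enzyme-free buffer wells were negative controls.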
POLB inh: blocks human DNA polymerase beta activity. AID 485314. actives 1.3% (n = 340,000). Potency, µM (series often up to 114 µM), for inactives: at the top dose activity change, negative = inhibition, most hits filed as inhibitors. Pol beta primer extension/strand displacement, fluorescence kinetic. P06746; further: potency means the concentration at half of the fitted maximal effect; on the % scale 0 is the no-effect control and ±100 the full control effect
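Enzyme-only controls used 10 nM Pol beta; buffer lacking enzyme served as negative control. Compound preincubated 15 min, then 50 nM substrate added; 0 and 10 min reads at room temperature.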
Pol kappa inh-1: inhibitors of human DNA polymerase kappa | Q9UBT6 | purified Pol kappa, fluorescent DNA synthesis assay, 10 min | Potency, µM (top dose mostly 107 µM), without a hit: at the top dose activity, negative = inhibition, most hits filed as inhibitors | actives 0.53% (n = 400,000); further: potency means the concentration at half of the fitted maximal effect; on the % scale 0 is the no-effect control and ±100 the full control effect
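Kinetic fluorescence screen: compound preincubated 15 min RT with 10 nM enzyme; 50 nM substrate (final) initiates; reads at 0/10 min.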
PI5P4Ka inh: PI5P4K alpha (human) kinase inhibition. PI5P4Kalpha enzyme, ADP-Glo luminescence, 60 min; active compounds read low. max response, %. actives 1.2% (n = 330,000); active means max response of -50% or lower; inconclusive means between -30% and -50%; inactive means -30% or higher; further: value at the top dose of about 77 µM; on the % scale 0 is the no-effect control and ±100 the full control effect
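PI5P4Kalpha ADP-Glo assay; 5 microM ATP final; 60 min RT reaction; HEPES pH 7.4/EGTA/CHAPS, 5% DMSO; controls lacking substrate or enzyme; luminescent end-point.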
GALK confirm: confirmation of human galactokinase (GALK) inhibitors. shares compounds with Pol eta inh-1. purified GALK, Kinase-Glo ATP depletion luminescence. Potency, µM (top dose mostly 115 µM), for inactives: top-dose activity, negative = inhibition, usual class: inhibitors. actives 70% (n = 150). AID 2015
Redox cycling: counter-screen for GALK inhibitors: redox cycling H2O2 generation; shares compounds with Pol eta inh-1; Phenol red-HRP H2O2 redox cycling, absorbance 600 nm; Potency, µM (series often up to 115 µM), inactives show at the highest dose activity change, negative = H2O2 signal, actives largely listed as inhibitors; actives 40% (n = 150)
HEK293 tox: HEK-293 cytotoxicity, GALK inhibitor secondary; HEK-293 viability, ATP luminescence (CellTiter-Glo), 24/48 h; Potency, µM (titrated, usually from 46.1 µM), inactives show at the highest dose activity change, negative = cytotoxicity, hits mostly inhibitors; actives 10% (n = 170); shares compounds with Pol eta inh-1; further: potency means the concentration at half of the fitted maximal effect; on the % scale 0 is the no-effect control and ±100 the full control effect
Pol kappa inh-2: confirmation of human DNA polymerase kappa inhibitors; shares compounds with Pol eta inh-1; purified Pol-kappa, fluorescent strand-displacement substrate; Potency, µM, usual class: inhibitors; actives 76% (n = 920); AID 720501; further: potency means the concentration at half of the fitted maximal effect
Pol eta inh-2: Pol eta (human) inhibition, cherry-pick confirmation | shares compounds with Pol eta inh-1 | Pol eta primer extension, TAMRA/BHQ fluorescence, 10 min | Potency, µM, most hits filed as inhibitors | actives 64% (n = 2,600) | AID 720502; further: potency means the concentration at half of the fitted maximal effect
Starred values were filed as active, the others as inactive; ! = not active in a repeat; [ ] = dose if it differs, or a comment. Only some compounds are listed: those with a hit (about 2.9% of all), similar ones and a draw of the others. Unless noted, the call rests on the fitted dose curve; in most records, active means well fitted curve in the direction sought with a large enough effect; inconclusive means small, poorly fitted or top-dose-only effect, or another doubt; inactive means no such curve, though single readings can be large; an effect the other way counts as inactive or inconclusive.

What do the screens show for `Cc1snc(S(=O)(=O)/C(C#N)=N/Nc2cccc(C(F)(F)F)c2)c1C#N`?
Pol eta inh-1: 1.5%; Pol iota inh: -2.3%; POLB inh: 21.1%; Pol kappa inh-1: -21.1%; PI5P4Ka inh: 26.9; GALK confirm: 23.7µM*; Redox cycling: 0.6%; HEK293 tox: 10.5%

What do the screens show for `NC(=O)c1ccc(-n2nnnc2SCC(=O)c2ccc(O)c(O)c2)cc1`?
12-LOX inh: inconclusive; Pol eta inh-1: 10µM*; Pol iota inh: 14.1µM*; POLB inh: 10µM*; Pol kappa inh-1: 25.1µM*; PI5P4Ka inh: inconclusive; Pol eta inh-2: 42.6*

Results for CC(=O)c1ccc(N2CCN(S(=O)(=O)c3ccc(-c4coc(C)n4)cc3)CC2)cc1 ?
12-LOX inh: -24.6%; Pol eta inh-1: 79.4µM*; Pol iota inh: inconclusive; POLB inh: 44.7µM*; Pol kappa inh-1: -4.1%[60.1 µM]; Pol eta inh-2: inconclusive

How did O=C(O)c1ccc(S(=O)(=O)c2ccccc2C(=O)O)c([N+](=O)[O-])c1 do in these assays?
12-LOX inh: inconclusive; Pol eta inh-1: 7.7%; Pol iota inh: -14.9%; POLB inh: inconclusive; Pol kappa inh-1: -1.7%; PI5P4Ka inh: -7.6

Results for Cc1nn(-c2ccc(C(C)C)cc2)c(C)c1[C@@H]1C=C[C@@H](NC(=O)NC(C)C)C1 ?
12-LOX inh: 14.4%[176 µM]

How did COCc1cc(CN2CCCC2)c(O)c2ncccc12 do in these assays?
12-LOX inh: -25.4%; Pol eta inh-1: -8.1%; Pol iota inh: 62.7%; POLB inh: -1.8%; Pol kappa inh-1: -16.3%; GALK confirm: 1.3%; Redox cycling: -2.5%; HEK293 tox: inconclusive

What do the screens show for `Cc1oc(C(=O)O)cc1COc1ccc2c3c(c(=O)oc2c1)CCC3`?
12-LOX inh: inconclusive; Pol eta inh-1: 17.8µM*; Pol iota inh: -19.2%; POLB inh: 35.5µM*; Pol kappa inh-1: inconclusive; PI5P4Ka inh: 1.1; Pol eta inh-2: inconclusive

Results for CC(Oc1ccccc1Cl)C(=O)N1CCC(c2nc3ccccc3o2)CC1 (centres undefined) ?
12-LOX inh: 22.1%

How did Cc1csc(=O)n1CCC(=O)OCC(=O)Nc1ncc(Cl)cc1Cl do in these assays?
12-LOX inh: inconclusive; Pol eta inh-1: 22.4µM*; Pol iota inh: inconclusive; Pol kappa inh-1: inconclusive; PI5P4Ka inh: -21.8; Pol kappa inh-2: 21.2*; Pol eta inh-2: inconclusive

How did CC1=C[C@@H](CN2CCN(c3ncccn3)CC2)[C@H](C(C)C)C[C@H]1Cc1nnc(-c2ccc(N(C)C)cc2)o1 do in these assays?
12-LOX inh: -31.3%

How did COc1ccc(-c2cn3cccnc3n2)cc1NS(=O)(=O)c1ccc(C)cc1 do in these assays?
12-LOX inh: -13.2%

Results for O=C(COC(=O)C1CC1)Nc1ncc(Cl)cc1Cl ?
12-LOX inh: inconclusive; Pol eta inh-1: 28.2µM*; Pol iota inh: inconclusive; Pol kappa inh-1: -38.2%; PI5P4Ka inh: -16.6; Pol eta inh-2: 47.8*

What do the screens show for `COC(=O)C1=C(C)Nc2[nH]c(=S)[nH]c(=O)c2C1c1ccc(O)cc1` (centres undefined)?
12-LOX inh: 0.0%; Pol eta inh-1: -17.0%; Pol iota inh: 10.7%; POLB inh: 22.3%; Pol kappa inh-1: -8.2%; PI5P4Ka inh: -24.5

How did Cc1ccc(C)c(NCc2cc3cccc(C)c3[nH]c2=O)c1 do in these assays?
12-LOX inh: -28.2%

Results for Cc1ccc(-c2ccc(C(=O)O)o2)cc1Cl ?
12-LOX inh: 1.1%; Pol eta inh-1: -3.2%; Pol iota inh: 17.1%; POLB inh: -1.2%; Pol kappa inh-1: -17.4%; PI5P4Ka inh: -0.2

What do the screens show for `COc1ccc2nc3sc(C(=O)Nc4cc(Cl)c(OC)cc4OC)cc3cc2c1`?
12-LOX inh: -26.8%; Pol eta inh-1: inconclusive; Pol iota inh: -5.0%; POLB inh: inconclusive; Pol kappa inh-1: 0.0%

Results for O=C(O)C1CN(c2nc(Cl)ccc2[N+](=O)[O-])C1 ?
12-LOX inh: -14.4%; Pol eta inh-1: 20µM*; Pol iota inh: 15.5%; POLB inh: 35.5µM*; Pol kappa inh-1: -9.3%; PI5P4Ka inh: -12.1; Pol kappa inh-2: 67*; Pol eta inh-2: 30.1*

Results for COC(=O)c1ccc(OC(=O)C2(c3ccccc3)CCCC2)cc1 ?
12-LOX inh: 8.1%

Results for COc1ccc(-n2c(C)cc(/C=C3\C(=N)N4N=C(CC(=O)N5CCOCC5)SC4=NC3=O)c2C)c(OC)c1 ?
12-LOX inh: -22.9%; Pol eta inh-1: 39.8µM*; Pol iota inh: 44.7µM*; POLB inh: inconclusive; Pol kappa inh-1: inconclusive; PI5P4Ka inh: -18.3; Pol eta inh-2: inconclusive

How did CC(C)Nc1nc(N)c(C(=O)c2ccccc2)s1 do in these assays?
12-LOX inh: -15.9%

How did COc1ccc(-c2nc(CN3CCCC3c3cc(C)no3)co2)cc1 (centres undefined) do in these assays?
12-LOX inh: -10.2%

How did Cc1cc2c(=O)n(Cc3ccco3)c(SCC(=O)NCc3ccco3)nc2s1 do in these assays?
12-LOX inh: inconclusive; Pol eta inh-1: inconclusive; Pol iota inh: 35.5µM*; POLB inh: inconclusive; Pol kappa inh-1: inconclusive; Pol eta inh-2: inconclusive

What do the screens show for `COc1cc2c(cc1NC(=O)CSc1ccccc1)oc1ccccc12`?
12-LOX inh: -8.7%; Pol eta inh-1: -25.6%; Pol iota inh: 12.9%; POLB inh: -28.1%; Pol kappa inh-1: -2.1%; PI5P4Ka inh: 0.6

From PubChem BioAssay
